Data on 39 compounds can be found in PubChem BioAssay AID1508625 (Wald Lab, School of Medicine, Case Western Reserve …, 2021).

The nature of the assay: enhancers of NK cell killing of ovarian tumor cells, primary screen, imaging, OVCAR3, primary NK cells, calcein-AM imaging (AID 1508625).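 Further: compound given to NK cells 16 h before adding targets at 1.5 to 1 ratio.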 Particulars: OVCAR3 lysis by primary NK cells, at 5 µM; z-score: measured here: robust Z-score, single-point normalisation.
In the case of `COc1ccc(-c2nocc2C(N)=O)cc1OC`, the corrected activity, negative = more killing is -3.72% and the z-score was -1.63.

For `CCCOc1ccc(C(=O)Nc2ccc3nn(-c4ccc(OCC)cc4)nc3c2)cc1`, the z-score is -1.2 and the corrected activity, negative = more killing was -3.37%.

`COc1cccc(C2C3=C(CCCC3=O)NC3=C2C(=O)CCC3)c1OC`: the corrected activity, negative = more killing is -3.89% and the z-score is -1.45.

As for `CC(=O)Nc1ccc(N2C(=O)C3C4CC(C(Br)C4Br)C3C2=O)cc1` (stereo not drawn), the corrected activity, negative = more killing is -2.24% and the z-score was -0.796.

On to `Cc1ccc(OCCN2CCNCC2)c(Br)c1`, for which the z-score was -1.36 and the corrected activity, negative = more killing is -2.45%.

For the compound `Cc1c(C(=O)NCc2ccc(F)cc2)sc2ncn(Cc3ccccc3Cl)c(=O)c12`, the z-score was -0.998 and the corrected activity, negative = more killing was -2.74%.

Take `O=C(Nc1ccc(Br)cc1)c1ccc(Cl)c(S(=O)(=O)N2CCCCCC2)c1`: the z-score was -2.91 and the corrected activity, negative = more killing was -9.39%.

Consider `COc1ccc(NC(=O)C(N)=O)cc1`, for which the z-score is -1.62 and the corrected activity, negative = more killing was -3.82%.

Consider `Cc1ccc(S(=O)(=O)N2CCCCCC2)cc1C`, for which the corrected activity, negative = more killing was 1.77% and the z-score was 0.548.

As to `CC1=NN(C(=O)C(C)C)C(O)(c2ccccc2)C1` (stereo not drawn), the corrected activity, negative = more killing is -7.14% and the z-score was -3.83.

As to `O=[N+]([O-])c1ccc(OCCCN2CCNCC2)cc1`, the z-score is -2.02 and the corrected activity, negative = more killing was -3.62%.

For the compound `COc1cc2c(cc1NC(=O)COc1ccccc1F)oc1ccccc12`, the z-score was 0.0792 and the corrected activity, negative = more killing is 0.193%.

Take `Cc1ccccc1C(=O)Nc1ccc(C(=O)O)cc1NC(=O)c1ccccc1C`: the z-score was -0.197 and the corrected activity, negative = more killing was -0.368%.

As for `CCOC(=O)C1CCN(c2ccc([N+](=O)[O-])cc2S(=O)(=O)N2CCOCC2)CC1`, the z-score was -0.939 and the corrected activity, negative = more killing is -3.03%.

Regarding `CC(=O)Nc1ccc(-n2c(C)ccc2C)c(C(=O)O)c1`, the z-score is -1.01 and the corrected activity, negative = more killing was -2.26%.

Turning to `Cc1[nH]c2ccccc2c(=O)c1CN(C)Cc1ccccc1`, the z-score was 0.175 and the corrected activity, negative = more killing was 0.566%.

As to `CCOC(=O)c1ccc(NC(=O)C2CCN(C(=O)c3cccs3)CC2)cc1`, the z-score was -2.48 and the corrected activity, negative = more killing was -6.67%.

As for `Cc1sc2c(c1C)c(=O)n(CCc1ccccc1)c(=O)n2Cc1cccc([N+](=O)[O-])c1`, the z-score was -0.733 and the corrected activity, negative = more killing is -2.58%.

For the compound `O=C(c1ccc(COCC(F)(F)F)o1)N1CCCCCC1`, the corrected activity, negative = more killing was -2.9% and the z-score was -1.19.

Regarding `O=C(Cn1cnc2sc3c(c2c1=O)CCCC3)NCCCC(=O)Nc1ccccc1F`, the z-score was -1.01 and the corrected activity, negative = more killing is -3.19%.

With `O=C1CC(c2ccc(Cl)cc2)CC2=C1C(c1cccc(F)c1)Nc1ccccc1N2` (stereo not drawn), the corrected activity, negative = more killing was -9.53% and the z-score is -2.95.

For the compound `Cn1c2ccccc2n2c(SCC(=O)O)nnc12`, the z-score is -2.01 and the corrected activity, negative = more killing was -4.88%.

Regarding `Cc1ccc(C(=O)Nc2cccc(C(=O)O)c2)cc1S(=O)(=O)Nc1ccc(Br)cc1`, the z-score was -3.16 and the corrected activity, negative = more killing is -15%.

In the case of `CCOc1ccc(S(=O)(=O)Nc2ccc(Cl)cc2)c2cccnc12`, the corrected activity, negative = more killing is -3.11% and the z-score was -0.989.

On to `CCc1cccc(NC(=O)CN(C)S(=O)(=O)c2cccs2)c1`, for which the corrected activity, negative = more killing was -4.79% and the z-score is -1.36.

In the case of `CSCCOC(=O)C1=C(C)NC(=O)NC1c1cccc([N+](=O)[O-])c1` (stereo not drawn), the z-score was 0.0664 and the corrected activity, negative = more killing was 0.214%.

On to `COc1ccc(Nc2ccncc2[N+](=O)[O-])cc1`, for which the corrected activity, negative = more killing is -5.75% and the z-score was -3.2.

Consider `COc1ccc(OCCCN2CCc3ccccc3C2)cc1`, for which the z-score was -2.58 and the corrected activity, negative = more killing was -4.65%.

For `Cc1ccc([N+](=O)[O-])cc1NS(=O)(=O)c1ccc(Cl)cc1`, the z-score is 1.33 and the corrected activity, negative = more killing was 4.17%.

As to `CCOC(=O)c1ccc(NC(=O)C(=O)N2CCCC2)cc1`, the corrected activity, negative = more killing is -5.89% and the z-score is -2.55.

Regarding `CCOC(=O)c1c(NC(=O)c2cc([N+](=O)[O-])ccc2N2CCCCCC2)sc2c1CCCC2`, the corrected activity, negative = more killing was -2.4% and the z-score is -0.744.

Regarding `COc1cc(OC)c(CN2CCN3CCCC3C2C)cc1Br` (stereo not drawn), the corrected activity, negative = more killing is -2.76% and the z-score was -1.21.

As to `COc1ccc(Cl)cc1NC(=O)CSc1nc2c([nH]c3ccccc32)c(=O)n1C`, the z-score was -0.59 and the corrected activity, negative = more killing is -2.37%.

Turning to `O=C(Nc1nc(-c2ccc([N+](=O)[O-])cc2)cs1)c1ccccc1F`, the z-score was -0.252 and the corrected activity, negative = more killing is -1.2%.

In the case of `O=C1C2C3C=CC(CC3)C2C(=O)N1c1ccccc1[N+](=O)[O-]` (stereo not drawn), the corrected activity, negative = more killing is -2.44% and the z-score is -1.04.

As to `O=C(Nc1ccc(Cl)cc1)c1cc(S(=O)(=O)NC2CCCC2)ccc1F`, the z-score was -0.756 and the corrected activity, negative = more killing was -2.8%.

Regarding `CCOc1ccc(C2C(N3C(=O)c4ccc([N+](=O)[O-])cc4C3=O)C(=O)N2c2ccc(Cl)cc2)cc1` (stereo not drawn), the z-score is 0.278 and the corrected activity, negative = more killing was 0.896%.

For the compound `O=C(CSCc1ccccc1Cl)NCCc1ccc(Cl)cc1`, the corrected activity, negative = more killing is -1.86% and the z-score is -0.502.

As for `O=C(Nc1cc([N+](=O)[O-])ccc1Cl)c1cnc2n(c1=O)CCS2`, the z-score was -0.332 and the corrected activity, negative = more killing was -1.04%.
